Results as given in article PMC7862700, “An all-to-all approach to the identification of sequence-specific readers for epigenetic DNA modifications on cytosine”.

Experiments:
Experiment in all cases: DAPPL (digital affinity profiling via proximity ligation, sequencing); 10 mM Tris-HCl pH 7.5, 50 mM NaCl, 1 mM DTT, 4% glycerol, room temperature, 30 min; GST-TFs on glutathione beads, 16-mer random dsDNA library, 0.1% formaldehyde crosslink after washing; high values mean tight binding
FLI1 = target: T1, FLI1 (Homo sapiens, UniProt Q01543 1-452); conditions: protein: recombinant; tags: N-terminal GST; dsDNA, one strand shown
T1 sequence: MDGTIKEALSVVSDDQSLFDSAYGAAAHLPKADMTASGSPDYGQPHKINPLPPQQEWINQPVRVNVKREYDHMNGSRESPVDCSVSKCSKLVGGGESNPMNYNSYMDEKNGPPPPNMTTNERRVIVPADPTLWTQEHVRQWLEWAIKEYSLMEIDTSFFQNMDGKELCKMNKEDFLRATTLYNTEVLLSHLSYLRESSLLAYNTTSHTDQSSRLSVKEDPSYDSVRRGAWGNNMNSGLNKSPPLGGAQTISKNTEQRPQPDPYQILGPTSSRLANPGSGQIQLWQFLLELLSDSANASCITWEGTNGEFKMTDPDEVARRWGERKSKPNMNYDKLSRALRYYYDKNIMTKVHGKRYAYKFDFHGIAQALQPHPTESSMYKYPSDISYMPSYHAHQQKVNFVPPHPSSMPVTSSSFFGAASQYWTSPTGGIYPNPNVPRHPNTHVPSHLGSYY
Summary of the method: (§1)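 Each value of binding signal is a hexamer's read frequency for a factor divided by the same hexamer's frequency in the tag-only sample. Barcoded, bead-captured GST fusions of human transcription factors made in yeast were pooled with that sample and incubated with 200 nmole of a random double-stranded 16-mer DNA library in Tris/NaCl/DTT/glycerol buffer at room temperature for 30 min. Washing, 0.1% formaldehyde crosslinking, proximity ligation, PCR and Illumina NextSeq500 sequencing followed.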

ELK1 = target: T2, ELK1 (Homo sapiens, UniProt P19419 1-428); conditions: protein: recombinant; tags: N-terminal GST; dsDNA, one strand shown
T2 sequence: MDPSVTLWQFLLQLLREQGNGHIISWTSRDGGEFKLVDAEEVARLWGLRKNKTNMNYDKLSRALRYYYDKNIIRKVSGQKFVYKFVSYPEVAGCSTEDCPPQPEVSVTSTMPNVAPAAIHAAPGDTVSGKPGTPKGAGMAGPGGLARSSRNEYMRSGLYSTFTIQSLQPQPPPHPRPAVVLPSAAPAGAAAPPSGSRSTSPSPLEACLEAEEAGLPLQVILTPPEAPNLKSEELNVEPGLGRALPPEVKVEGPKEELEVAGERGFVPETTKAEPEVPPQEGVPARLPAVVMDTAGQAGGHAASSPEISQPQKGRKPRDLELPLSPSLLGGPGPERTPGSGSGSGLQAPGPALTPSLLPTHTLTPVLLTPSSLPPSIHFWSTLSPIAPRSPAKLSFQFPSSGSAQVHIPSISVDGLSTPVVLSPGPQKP
Summary of the method: as §1

GABPA = target: T3, GABPA (Homo sapiens, UniProt Q06546 1-454); conditions: protein: recombinant; tags: N-terminal GST; dsDNA, one strand shown
T3 sequence: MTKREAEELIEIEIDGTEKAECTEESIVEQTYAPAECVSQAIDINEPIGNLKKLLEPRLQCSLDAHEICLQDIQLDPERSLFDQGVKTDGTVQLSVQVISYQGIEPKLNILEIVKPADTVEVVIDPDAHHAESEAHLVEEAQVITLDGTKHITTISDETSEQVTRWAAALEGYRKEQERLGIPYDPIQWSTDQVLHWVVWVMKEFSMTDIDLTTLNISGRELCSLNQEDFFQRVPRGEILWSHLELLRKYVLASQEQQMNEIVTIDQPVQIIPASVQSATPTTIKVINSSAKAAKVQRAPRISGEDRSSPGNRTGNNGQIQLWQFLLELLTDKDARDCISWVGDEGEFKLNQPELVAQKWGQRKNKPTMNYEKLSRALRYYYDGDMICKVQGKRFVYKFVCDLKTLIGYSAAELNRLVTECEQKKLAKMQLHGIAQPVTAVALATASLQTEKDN
Summary of the method: as §1

ERG = target: T4, ERG (Homo sapiens, UniProt P11308 1-479); conditions: protein: recombinant; tags: N-terminal GST; dsDNA, one strand shown
T4 sequence: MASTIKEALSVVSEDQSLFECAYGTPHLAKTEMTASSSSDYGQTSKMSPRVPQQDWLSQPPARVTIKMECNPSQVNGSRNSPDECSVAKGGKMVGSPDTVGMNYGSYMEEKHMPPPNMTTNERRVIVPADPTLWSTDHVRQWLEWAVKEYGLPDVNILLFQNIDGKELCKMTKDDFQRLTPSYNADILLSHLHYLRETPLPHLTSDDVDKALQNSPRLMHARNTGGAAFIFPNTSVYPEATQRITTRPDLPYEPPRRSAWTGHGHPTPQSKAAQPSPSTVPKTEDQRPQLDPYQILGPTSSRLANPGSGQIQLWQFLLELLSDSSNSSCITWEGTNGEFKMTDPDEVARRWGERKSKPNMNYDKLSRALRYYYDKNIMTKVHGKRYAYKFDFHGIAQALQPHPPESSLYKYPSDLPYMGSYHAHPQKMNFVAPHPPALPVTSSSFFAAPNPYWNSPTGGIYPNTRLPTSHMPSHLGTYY
Summary of the method: as §1

ELF1 = ELF1 (Homo sapiens, UniProt P32519 1-619); conditions: protein: recombinant; tags: N-terminal GST; dsDNA, one strand shown
Chain of ELF1 (P32519 whole entry): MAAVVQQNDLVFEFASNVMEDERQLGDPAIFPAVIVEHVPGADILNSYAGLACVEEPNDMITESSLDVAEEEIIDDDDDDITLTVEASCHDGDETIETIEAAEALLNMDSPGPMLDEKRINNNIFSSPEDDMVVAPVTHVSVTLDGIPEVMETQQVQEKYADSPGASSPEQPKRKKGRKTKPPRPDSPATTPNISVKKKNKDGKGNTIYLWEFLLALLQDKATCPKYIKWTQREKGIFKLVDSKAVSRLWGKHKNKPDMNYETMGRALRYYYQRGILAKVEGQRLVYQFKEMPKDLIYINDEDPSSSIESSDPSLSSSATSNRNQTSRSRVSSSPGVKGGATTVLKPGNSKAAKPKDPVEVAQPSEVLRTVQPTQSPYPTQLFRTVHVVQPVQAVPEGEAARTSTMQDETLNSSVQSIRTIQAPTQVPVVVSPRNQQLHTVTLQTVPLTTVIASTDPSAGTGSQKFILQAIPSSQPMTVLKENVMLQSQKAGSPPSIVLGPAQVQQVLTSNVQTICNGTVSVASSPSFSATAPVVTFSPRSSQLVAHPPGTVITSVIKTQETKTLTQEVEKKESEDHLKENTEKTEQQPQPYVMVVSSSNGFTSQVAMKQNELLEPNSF
Summary of the method: as §1

EHF = target: T5, EHF (Homo sapiens, UniProt Q9NZC4 1-300); conditions: protein: recombinant; tags: N-terminal GST; dsDNA, one strand shown
T5 sequence: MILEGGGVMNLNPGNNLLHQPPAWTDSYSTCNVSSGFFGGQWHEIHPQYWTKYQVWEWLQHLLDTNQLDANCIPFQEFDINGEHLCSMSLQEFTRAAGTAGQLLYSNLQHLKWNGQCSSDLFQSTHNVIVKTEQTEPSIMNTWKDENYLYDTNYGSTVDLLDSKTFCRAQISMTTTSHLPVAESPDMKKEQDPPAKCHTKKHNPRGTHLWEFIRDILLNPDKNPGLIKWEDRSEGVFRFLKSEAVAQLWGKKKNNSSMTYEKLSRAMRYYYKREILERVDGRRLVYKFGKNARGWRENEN
Summary of the method: as §1

SPI1 = SPI1 (Homo sapiens, UniProt P17947 1-270); conditions: protein: recombinant; tags: N-terminal GST; dsDNA, one strand shown
Summary of the method: as §1

SPIB = SPIB (Homo sapiens, UniProt Q01892 1-262); conditions: protein: recombinant; tags: N-terminal GST; dsDNA, one strand shown
Chain of SPIB (Q01892 whole entry): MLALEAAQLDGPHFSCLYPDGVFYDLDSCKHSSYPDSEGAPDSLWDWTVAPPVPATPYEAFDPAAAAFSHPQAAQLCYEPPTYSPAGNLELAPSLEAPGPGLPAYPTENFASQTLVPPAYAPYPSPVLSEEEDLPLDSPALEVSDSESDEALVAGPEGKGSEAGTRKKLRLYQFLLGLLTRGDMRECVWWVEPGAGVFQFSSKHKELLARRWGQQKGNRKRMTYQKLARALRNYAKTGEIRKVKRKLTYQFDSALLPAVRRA
Summary of the method: as §1

ELK3 = target: T6, ELK3 (Homo sapiens, UniProt P41970 1-407); conditions: protein: recombinant; tags: N-terminal GST; dsDNA, one strand shown
T6 sequence: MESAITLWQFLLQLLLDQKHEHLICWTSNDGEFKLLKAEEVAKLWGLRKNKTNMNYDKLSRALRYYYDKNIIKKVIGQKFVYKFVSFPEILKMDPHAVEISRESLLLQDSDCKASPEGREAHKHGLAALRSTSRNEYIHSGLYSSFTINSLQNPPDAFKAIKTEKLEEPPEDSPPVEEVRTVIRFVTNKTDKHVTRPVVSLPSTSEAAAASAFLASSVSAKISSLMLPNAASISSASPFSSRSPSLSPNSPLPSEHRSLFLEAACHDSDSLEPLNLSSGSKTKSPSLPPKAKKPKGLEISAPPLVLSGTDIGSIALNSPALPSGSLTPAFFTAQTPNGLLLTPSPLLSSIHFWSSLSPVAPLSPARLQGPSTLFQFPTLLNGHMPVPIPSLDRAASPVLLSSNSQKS
Summary of the method: as §1

FEV = target: T7, FEV (Homo sapiens, UniProt Q99581 1-238); conditions: protein: recombinant; tags: N-terminal GST; dsDNA, one strand shown
T7 sequence: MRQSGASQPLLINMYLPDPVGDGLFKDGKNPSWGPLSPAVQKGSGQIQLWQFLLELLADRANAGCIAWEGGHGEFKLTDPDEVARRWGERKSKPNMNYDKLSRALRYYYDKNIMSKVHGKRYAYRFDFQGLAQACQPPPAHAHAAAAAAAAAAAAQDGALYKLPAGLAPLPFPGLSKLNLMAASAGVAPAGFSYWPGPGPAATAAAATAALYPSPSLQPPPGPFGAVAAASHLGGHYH
Summary of the method: as §1

ETV5 = ETV5 (Homo sapiens, UniProt P41161 1-510); conditions: protein: recombinant; tags: N-terminal GST; dsDNA, one strand shown
Chain of ETV5 (P41161 whole entry): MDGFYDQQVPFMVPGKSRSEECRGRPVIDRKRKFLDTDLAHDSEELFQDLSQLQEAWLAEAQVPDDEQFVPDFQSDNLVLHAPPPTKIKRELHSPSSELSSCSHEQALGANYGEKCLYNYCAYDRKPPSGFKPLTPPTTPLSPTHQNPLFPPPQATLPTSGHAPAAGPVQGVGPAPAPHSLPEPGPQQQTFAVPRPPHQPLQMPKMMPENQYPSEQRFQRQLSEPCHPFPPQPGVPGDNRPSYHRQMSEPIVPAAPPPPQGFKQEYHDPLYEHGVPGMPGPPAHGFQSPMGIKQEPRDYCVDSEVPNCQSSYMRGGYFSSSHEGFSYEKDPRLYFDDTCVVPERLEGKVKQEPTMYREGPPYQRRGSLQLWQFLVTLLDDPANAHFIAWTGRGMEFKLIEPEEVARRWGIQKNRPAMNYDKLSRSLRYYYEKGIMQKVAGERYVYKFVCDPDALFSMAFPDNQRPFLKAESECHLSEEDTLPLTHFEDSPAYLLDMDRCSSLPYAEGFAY
Summary of the method: as §1

HSF1 = HSF1 (Homo sapiens, UniProt Q00613 1-529); conditions: protein: recombinant; tags: N-terminal GST; chain copies: 3; dsDNA, one strand shown
Chain of HSF1 (Q00613 whole entry): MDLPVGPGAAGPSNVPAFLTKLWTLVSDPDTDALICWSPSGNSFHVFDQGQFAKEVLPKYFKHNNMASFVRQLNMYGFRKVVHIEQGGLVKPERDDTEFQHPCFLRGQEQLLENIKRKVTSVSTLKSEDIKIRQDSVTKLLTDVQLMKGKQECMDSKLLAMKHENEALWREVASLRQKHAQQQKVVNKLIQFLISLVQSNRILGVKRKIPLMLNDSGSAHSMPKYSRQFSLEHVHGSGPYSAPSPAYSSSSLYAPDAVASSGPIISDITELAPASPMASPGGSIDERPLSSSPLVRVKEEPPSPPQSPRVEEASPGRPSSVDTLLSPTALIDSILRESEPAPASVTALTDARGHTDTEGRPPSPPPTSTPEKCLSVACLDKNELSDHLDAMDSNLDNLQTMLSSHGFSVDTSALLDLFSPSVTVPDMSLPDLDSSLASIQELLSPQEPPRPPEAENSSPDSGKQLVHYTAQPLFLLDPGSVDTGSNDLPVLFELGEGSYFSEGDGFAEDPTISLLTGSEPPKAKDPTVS
Summary of the method: as §1

SPIC = target: T8, SPIC (Homo sapiens, UniProt Q8N5J4 1-248); conditions: protein: recombinant; tags: N-terminal GST; dsDNA, one strand shown
T8 sequence: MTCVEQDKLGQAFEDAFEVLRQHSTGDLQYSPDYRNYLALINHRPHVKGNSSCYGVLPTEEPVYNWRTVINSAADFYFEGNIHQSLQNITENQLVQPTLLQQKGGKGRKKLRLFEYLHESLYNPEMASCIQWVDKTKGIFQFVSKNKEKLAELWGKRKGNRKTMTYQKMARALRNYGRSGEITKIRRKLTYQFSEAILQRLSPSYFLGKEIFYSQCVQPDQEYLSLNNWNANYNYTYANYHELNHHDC
Summary of the method: as §1

ELF4 = ELF4 (Homo sapiens, UniProt Q99607 1-663); conditions: protein: recombinant; tags: N-terminal GST; dsDNA, one strand shown
Chain of ELF4 (Q99607 whole entry): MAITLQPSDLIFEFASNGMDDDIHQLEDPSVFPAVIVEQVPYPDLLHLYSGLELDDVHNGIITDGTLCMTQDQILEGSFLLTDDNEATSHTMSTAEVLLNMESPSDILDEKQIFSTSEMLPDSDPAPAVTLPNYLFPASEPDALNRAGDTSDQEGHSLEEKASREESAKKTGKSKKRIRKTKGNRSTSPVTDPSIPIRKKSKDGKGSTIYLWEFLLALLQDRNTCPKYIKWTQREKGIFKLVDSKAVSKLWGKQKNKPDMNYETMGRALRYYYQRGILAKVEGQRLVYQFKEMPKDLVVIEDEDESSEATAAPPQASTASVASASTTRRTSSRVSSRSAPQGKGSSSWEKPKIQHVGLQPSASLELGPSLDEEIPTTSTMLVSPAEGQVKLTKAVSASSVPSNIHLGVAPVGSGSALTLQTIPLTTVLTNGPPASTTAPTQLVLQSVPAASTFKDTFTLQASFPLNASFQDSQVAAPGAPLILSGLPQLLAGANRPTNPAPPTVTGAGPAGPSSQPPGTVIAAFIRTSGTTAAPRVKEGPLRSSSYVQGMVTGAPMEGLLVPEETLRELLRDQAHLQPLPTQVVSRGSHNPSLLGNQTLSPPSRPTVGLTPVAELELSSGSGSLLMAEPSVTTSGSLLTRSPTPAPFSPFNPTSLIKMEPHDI
Summary of the method: as §1

ELK4 = target: T9, ELK4 (Homo sapiens, UniProt P28324-2 1-405); conditions: protein: recombinant; tags: N-terminal GST; dsDNA, one strand shown
T9 sequence: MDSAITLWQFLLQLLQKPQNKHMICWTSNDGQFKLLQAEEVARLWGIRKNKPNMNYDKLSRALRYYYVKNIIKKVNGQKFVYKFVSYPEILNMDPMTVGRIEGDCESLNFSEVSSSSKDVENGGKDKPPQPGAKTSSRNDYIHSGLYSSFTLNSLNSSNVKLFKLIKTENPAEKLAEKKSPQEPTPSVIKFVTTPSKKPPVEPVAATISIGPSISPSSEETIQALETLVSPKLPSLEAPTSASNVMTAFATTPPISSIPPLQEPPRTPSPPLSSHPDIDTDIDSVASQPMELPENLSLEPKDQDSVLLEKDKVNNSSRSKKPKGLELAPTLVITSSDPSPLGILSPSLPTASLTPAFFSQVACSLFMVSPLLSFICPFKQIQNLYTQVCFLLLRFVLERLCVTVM
Summary of the method: as §1

ETV2 = target: T10, ETV2 (Homo sapiens, UniProt O00321 1-342); conditions: protein: recombinant; tags: N-terminal GST; dsDNA, one strand shown
T10 sequence: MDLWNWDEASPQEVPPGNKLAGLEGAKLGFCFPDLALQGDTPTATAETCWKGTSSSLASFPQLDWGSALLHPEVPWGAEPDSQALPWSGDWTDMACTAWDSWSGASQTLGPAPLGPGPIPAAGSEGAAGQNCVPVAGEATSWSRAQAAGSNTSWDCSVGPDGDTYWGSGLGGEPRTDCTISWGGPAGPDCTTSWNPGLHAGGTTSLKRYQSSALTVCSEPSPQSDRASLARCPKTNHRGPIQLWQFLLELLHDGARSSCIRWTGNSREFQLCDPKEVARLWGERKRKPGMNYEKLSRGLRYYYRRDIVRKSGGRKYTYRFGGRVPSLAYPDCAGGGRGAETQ
Summary of the method: as §1

ELF3 = target: T11, ELF3 (Homo sapiens, UniProt P78545 1-371); conditions: protein: recombinant; tags: N-terminal GST; dsDNA, one strand shown
T11 sequence: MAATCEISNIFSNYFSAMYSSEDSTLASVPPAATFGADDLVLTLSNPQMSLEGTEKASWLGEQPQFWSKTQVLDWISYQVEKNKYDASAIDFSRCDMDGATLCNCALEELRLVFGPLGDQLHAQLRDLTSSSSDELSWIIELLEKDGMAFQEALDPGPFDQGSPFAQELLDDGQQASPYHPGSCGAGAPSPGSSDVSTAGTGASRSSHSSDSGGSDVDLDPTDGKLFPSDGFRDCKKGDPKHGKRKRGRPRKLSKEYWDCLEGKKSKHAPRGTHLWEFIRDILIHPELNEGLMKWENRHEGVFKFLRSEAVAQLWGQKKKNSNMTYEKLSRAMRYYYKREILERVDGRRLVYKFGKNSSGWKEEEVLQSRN
Summary of the method: as §1

CRX = CRX (Homo sapiens, UniProt O43186 1-299); conditions: protein: recombinant; tags: N-terminal GST; dsDNA, one strand shown
Chain of CRX (O43186 whole entry): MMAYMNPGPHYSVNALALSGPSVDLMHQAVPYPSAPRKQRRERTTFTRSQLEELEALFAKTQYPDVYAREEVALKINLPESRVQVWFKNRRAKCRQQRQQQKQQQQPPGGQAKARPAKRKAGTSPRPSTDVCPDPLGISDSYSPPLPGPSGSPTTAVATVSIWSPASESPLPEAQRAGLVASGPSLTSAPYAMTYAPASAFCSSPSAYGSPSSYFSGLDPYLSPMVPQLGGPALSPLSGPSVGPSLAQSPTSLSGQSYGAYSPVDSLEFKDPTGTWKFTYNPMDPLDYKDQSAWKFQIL
Summary of the method: as §1

ETV1 = ETV1 (Homo sapiens, UniProt P50549 1-477); conditions: protein: recombinant; tags: N-terminal GST; dsDNA, one strand shown
Chain of ETV1 (P50549 whole entry): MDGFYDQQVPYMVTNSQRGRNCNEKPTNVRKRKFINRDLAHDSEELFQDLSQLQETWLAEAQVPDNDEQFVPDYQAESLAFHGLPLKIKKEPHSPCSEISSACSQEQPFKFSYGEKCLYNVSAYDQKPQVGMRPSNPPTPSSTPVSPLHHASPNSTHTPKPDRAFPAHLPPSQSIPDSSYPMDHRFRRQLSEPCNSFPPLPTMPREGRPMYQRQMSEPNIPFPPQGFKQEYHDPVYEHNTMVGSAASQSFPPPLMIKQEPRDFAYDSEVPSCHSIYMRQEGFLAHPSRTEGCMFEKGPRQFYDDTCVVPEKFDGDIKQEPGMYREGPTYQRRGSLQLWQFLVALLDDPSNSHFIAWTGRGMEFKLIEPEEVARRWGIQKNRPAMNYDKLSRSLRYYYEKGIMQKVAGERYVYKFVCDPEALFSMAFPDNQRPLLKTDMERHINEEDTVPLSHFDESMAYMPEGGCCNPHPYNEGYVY
Summary of the method: as §1

CCAATC
binding signal (FLI1): 1.21 fold enrichment (6-mer frequency, TF over GST control) | binding signal (ELK1): 1.14 fold enrichment (6-mer frequency, TF over GST control) | binding signal (GABPA): 1.2 fold enrichment (6-mer frequency, TF over GST control) | binding signal (ERG): 1.12 fold enrichment (6-mer frequency, TF over GST control) | binding signal (ELF1): 1.23 fold enrichment (6-mer frequency, TF over GST control) | binding signal (EHF): 1 fold enrichment (6-mer frequency, TF over GST control) | binding signal (SPI1): 1.14 fold enrichment (6-mer frequency, TF over GST control) | binding signal (SPIB): 1.1 fold enrichment (6-mer frequency, TF over GST control) | binding signal (ELK3): 1.22 fold enrichment (6-mer frequency, TF over GST control) | binding signal (FEV): 1.11 fold enrichment (6-mer frequency, TF over GST control) | binding signal (ETV5): 1.16 fold enrichment (6-mer frequency, TF over GST control) | binding signal (HSF1): 1.13 fold enrichment (6-mer frequency, TF over GST control) | binding signal (SPIC): 1.24 fold enrichment (6-mer frequency, TF over GST control) | binding signal (ELF4): 1.19 fold enrichment (6-mer frequency, TF over GST control) | binding signal (ELK4): 1.18 fold enrichment (6-mer frequency, TF over GST control) | binding signal (ETV2): 1.16 fold enrichment (6-mer frequency, TF over GST control) | binding signal (ELF3): 1.11 fold enrichment (6-mer frequency, TF over GST control) | binding signal (CRX): 1.33 fold enrichment (6-mer frequency, TF over GST control) | binding signal (ETV1): 1.13 fold enrichment (6-mer frequency, TF over GST control)
